High-throughput results deposited in PubChem by National Center for Advancing Translational Sciences (NCATS).
Shown are actives, neighbours in structure and some others; about 9.3% of the full set was active somewhere.
Sm TGR inh: inhibitors of Schistosoma mansoni thioredoxin glutathione reductase | purified TGR, DTNB reduction, TNB absorbance 405 nm | Potency, µM (highest dose often 114 µM), actives largely listed as inhibitors | hit rate 3% among 360,000; further: nearly all actives have a fitted effect of over 60% in size
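Kinetic colorimetric format: TGR-catalysed, NADPH-driven DTNB reduction monitored via TNB absorbance. Enzyme dispensed at 20 nM; compound exposure 15 min at room temperature before reaction start.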
Vaccinia Venus: vaccinia inhibition (Venus reporter) | Vaccinia virus Venus reporter expression, fluorescence | Potency, µM (doses to about 36.5 µM), most hits filed as inhibitors | hit rate 0.46% among 330,000 | AID 720580; calls by dose curve; tested in A549 cells; further: nearly all actives have a fitted effect of over 30% in size
HCMV antiviral: blocks human cytomegalovirus replication; HFF cells, HCMV-luciferase reporter, 72 h; stronger effect = lower value; activity change, negative = inhibition, % at 57.5 µM; hit rate 4.5% among 410,000; AID 1259415; in the data active means activity change below about -60%; inconclusive means no clear call, values can overlap the other calls; inactive means above about -39%
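Human foreskin fibroblasts infected with luciferase-reporter HCMV at MOI 1 PFU/cell, compounds at two doses. Luciferase measured 72 h post infection; normalized to buffer-only basal and Salinomycin (10uM) controls.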
Vaccinia mCherry: inhibitors of vaccinia virus infection (mCherry reporter signal) | Potency, µM (highest dose often 36.5 µM), hits mostly inhibitors | hit rate 0.63% among 310,000 | Vaccinia virus mCherry reporter infection, fluorescence | AID 720579; calls by dose curve; tested in A549 cells; further: nearly all actives have a fitted effect of over 35% in size
HCV inhibitor: HCV inhibition | Huh7.5.1 HCVcc-Cre infection, luciferase reporter, 44 h | Potency, µM (series often up to 41.8 µM), hits mostly inhibitors | hit rate 3.4% among 340,000 | AID 651820
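A cell-based infection assay in which seeded cells (1,000 per well) receive test compound after 4 h, are inoculated with HCVcc-Cre at approximately 0.5 moi, and are incubated 44 h before luminescence detection.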
FMDV inh: foot and mouth disease virus antiviral activity; FMDV antiviral cell-based qHTS; Potency, µM (highest dose often 57.9 µM), actives largely listed as inhibitors; hit rate 1.2% among 410,000; AID 1159524; calls by dose curve; tested in HEK293T cells; further: read-out not given here; nearly all actives have a fitted effect of over 45% in size
Of the large screens only hits and unclear results are named; the others gave an inactive call; ! = not confirmed by another sample. Unless noted, the call rests on the fitted dose curve; in most records, active means well fitted curve in the direction sought with a large enough effect; inconclusive means small, poorly fitted or top-dose-only effect, or another doubt; inactive means no such curve, though single readings can be large; an effect the other way counts as inactive or inconclusive.

Cc1ccc(NC(=O)OC(C)N2CCCCC2)cc1NC(=O)OC(C)N1CCCCC1 (stereo not given)	HCV inhibitor 25.1µM (no result: Sm TGR inh)
Cc1ccccc1N=Cc1cccc(O)c1O	Sm TGR inh 5.01µM (no result: HCMV antiviral)
Clc1ccccc1/C=N/c1cc(-c2ccccc2)nn1-c1ccccc1	none (no result: Vaccinia Venus, Vaccinia mCherry)
O=C(NNC1CC(=O)N(c2ccc(Cl)cc2)C1=O)c1ccccn1 (stereo not given)	none (no result: Vaccinia Venus, Vaccinia mCherry)
CCc1cc(CNC(=O)C2CCC(=O)N(Cc3cccc(F)c3)C2)on1 (stereo not given)	none
CCN(C(=O)C(Cc1ccccc1)NS(=O)(=O)c1cccc2nsnc12)c1ccccc1 (stereo not given)	none (no result: HCV inhibitor)
O=C(Nc1cccc(C(F)(F)F)c1)N1CCC(c2nc(-c3ccc(F)cc3)no2)CC1	Vaccinia Venus inconclusive, HCMV antiviral inconclusive, Vaccinia mCherry inconclusive, HCV inhibitor 11µM, FMDV inh inconclusive
CSc1ccc(CCNC(=O)C2CCCN(S(=O)(=O)N(C)c3ccc(F)cc3)C2)cc1 (stereo not given)	HCMV antiviral inconclusive, FMDV inh 35µM (no result: HCV inhibitor)
O=C1C2CCCC1C(N1CCCCC1)CC2 (stereo not given)	none
Cc1cccc(CN2CCN(C3CN(CCc4ccccc4)S(=O)(=O)C3)CC2)c1 (stereo not given)	HCMV antiviral -62.9 (no result: Sm TGR inh, HCV inhibitor)
Cc1nnc(NC(=O)CS(=O)(=O)Cc2ccccc2)s1	none
O=C(CC(Sc1ccc(Br)cc1)C(=O)O)c1ccc(Br)cc1 (stereo not given)	Sm TGR inh 0.28µM (no result: Vaccinia Venus, HCMV antiviral, Vaccinia mCherry, HCV inhibitor, FMDV inh)
O=C(CC1C(=O)NCCN1Cc1ccccc1C(F)(F)F)NC1CCCC1 (stereo not given)	Sm TGR inh 40µM
CCN(CC)CCN1C2=C(C(=O)CC(C)(C)C2)C(c2cccc(F)c2)C2=C1CC(C)(C)CC2=O	none
C/C(=N\NC(=O)c1ccn(C)n1)c1ccc(NC(=O)c2cccc(F)c2)cc1	HCV inhibitor inconclusive
O=C(NCC(c1cccs1)N1CCOCC1)c1cc(-c2ccc(F)cc2)nc2ccccc12 (stereo not given)	HCV inhibitor 7.08µM
CN(Cc1cccs1)C(=O)c1ccc(S(=O)(=O)N2CCCCC2)cc1	none (no result: Vaccinia Venus, Vaccinia mCherry)
Nc1nc(-c2ccccn2)nc(N)c1Cc1c(F)cccc1Cl	HCMV antiviral -96.3, Vaccinia mCherry inconclusive, HCV inhibitor 5.01µM
O=C(O)/C=C/c1ccc([N+](=O)[O-])o1	Sm TGR inh 28µM
CCOC(=O)N1CCN(C(=O)COC(=O)c2cc(Cl)c(O)c(Cl)c2)CC1	HCMV antiviral -73
CCCCn1nc(C(=O)NCC(c2cccs2)N2CCOCC2)c2ccccc2c1=O (stereo not given)	HCMV antiviral inconclusive, HCV inhibitor inconclusive, FMDV inh 31.6µM (no result: Vaccinia Venus, Vaccinia mCherry)
O=C1C(=C(c2ccccc2)N2CCOCC2)Cc2ccccc21	Vaccinia Venus 11.2µM, HCMV antiviral -99.0, Vaccinia mCherry inconclusive, FMDV inh 8.91µM (no result: Sm TGR inh, HCV inhibitor)
COc1cccc(N2CCN(C(=O)C3CCC(CNS(=O)(=O)c4ccc(Br)s4)CC3)CC2)c1 (stereo not given)	FMDV inh 18µM (no result: HCV inhibitor)
CCCCNc1c(-c2ccc(OC)c(SC(C)CC)c2)nc2cc(C)ccn12 (stereo not given)	Vaccinia Venus inconclusive, HCMV antiviral -79!, Vaccinia mCherry 25µM, HCV inhibitor 7.1µM, FMDV inh 28µM (no result: Sm TGR inh)
Cc1ccccc1NC1=C(Cl)C(=O)OC1NC(=O)c1ccccc1 (stereo not given)	HCMV antiviral -82.3 (no result: FMDV inh)
Cc1cc2[nH]c3c4ccccc4nc(C)c3c2cc1C	HCMV antiviral -101, HCV inhibitor 13µM (no result: Sm TGR inh, Vaccinia Venus, Vaccinia mCherry)
O=c1[nH]c2ccccc2n1C1CCN(C(c2cc3ccccc3o2)c2nnnn2-c2ccc3c(c2)OCCO3)CC1 (stereo not given)	Vaccinia Venus inconclusive, HCMV antiviral -99, Vaccinia mCherry inconclusive, FMDV inh 35µM (no result: Sm TGR inh, HCV inhibitor)
CC(=O)NC(CC(=O)N1CCN(C(C)=O)CC1)c1ccccc1 (stereo not given)	none (no result: Vaccinia Venus, Vaccinia mCherry)
Cc1ccc(NC(=O)C(Cc2ccccc2)NS(=O)(=O)c2ccc3c(c2)c(=O)n(C)c(=O)n3C)cc1 (stereo not given)	none (no result: HCV inhibitor)
COC(=O)c1cc(S(=O)(=O)NCCc2ccc(SC)cc2)c[nH]1	HCV inhibitor inconclusive
Nc1nonc1-c1noc(-c2ccccc2Br)n1	none (no result: Vaccinia Venus, Vaccinia mCherry)
COc1ccc(CNc2cc(-c3cccc(NS(C)(=O)=O)c3)ncn2)c(OC)c1	none (no result: Sm TGR inh, Vaccinia Venus, HCMV antiviral, Vaccinia mCherry, HCV inhibitor)
Cc1c(Cl)ccc2c(C(=O)NCCCn3nccc3C)cc(-c3ccccn3)nc12	none
COc1ccc(OCc2csc(N)n2)cc1	none
Cc1nc(COC(=O)c2ccc(CO)cc2)cs1	Vaccinia Venus inconclusive
CN(Cc1cccc2cnccc12)C(=O)c1cc(COc2ccc(F)cc2F)on1	HCMV antiviral -60, HCV inhibitor 8.9µM, FMDV inh inconclusive (no result: Vaccinia Venus, Vaccinia mCherry)
O=C(Nc1cccc2ncccc12)c1cc([N+](=O)[O-])ccc1Cl	HCMV antiviral -88, HCV inhibitor 8.9µM, FMDV inh inconclusive
CCOC(=O)/C=C/c1cccc(OC)c1O	none (no result: Sm TGR inh, HCV inhibitor)
CC12CN3C(O)C(C)(C1)CC(C)(C2)C3O (stereo not given)	none
CC(=O)NN=C1CCC(c2ccccc2)CC1 (stereo not given)	none
Cc1cc(C)c(C(=O)CSc2nnc(C)s2)c(C)c1	HCMV antiviral -61 (no result: Sm TGR inh)
